What all share (settings): modulator concentration 10 µM
Test [1] relates to RAW-Dual (murine macrophage reporter line). In words: NF-kB reporter (SEAP) activity fold change vs agonist alone; higher = enhanced NF-kB activity. An outline of the steps:
(§1)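 Compound reached 10 μM final in each well by pin transfer, onto RAW-Dual murine macrophage reporter cells seeded at 50 000 per well in 384-well plates. After 1 hour at 37 °C, the cells were stimulated overnight with a PRR agonist. SEAP in the supernatant was read with QUANTI-Blue at 620 nm absorbance for NF-κB, and Lucia luciferase was read with QUANTI-Luc luminescence for IRF. Each signal was turned into fold change against the mean agonist-only control on the same plate, and two replicate plates were averaged with propagated errors.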

The test system is the same in test [2]. In words: IRF reporter (Lucia luciferase) activity fold change vs agonist alone; higher = enhanced IRF activity. An outline of the steps:
as §1

Test [3] shares this test system. In words: viability score (confluency relative to resting cells, overnight) (fraction); higher = more viable, active = viable (0.7 or more). An outline of the steps: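 RAW-Dual macrophages in 384-well plates were treated overnight with compound at 10 μM final. IncuCyte imaging recorded confluency, and IncuCyte software built two confluency masks across every imaged well. The viability score expresses confluency relative to resting cells and was judged against a cutoff, which a compound met only if both masks exceeded 70% of resting cells.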

Setting [4] is: agonist: CpG ODN 1826 0.5 ug/mL.

Each structure is given as a SMILES string. ± gives the standard deviation.

On to `COc1ccc(OCCSc2nc3ccccc3n2CCO)cc1`, for which the NF-kB reporter was 1.01 ± 0.094 in test [1] (setting [4]), 1.09 ± 0.12 in test [1] (agonist: LPS 0.1 ug/mL) and 1.09 ± 0.031 in test [1] (agonist: MPLA […]). Besides, the results for the IRF reporter in test [2] (agonist: 3'3'-cGAMP 10 ug/mL), in test [2] (agonist: LPS 0.1 ug/mL) and in test [2] (agonist: MPLA […]) were 1.35 ± 0.55, 1 ± 0.063 and 1.05 ± 0.14, respectively. In test [3], the viability score is 0.992 (active).

In the case of `O=S(=O)(Nc1cccc2cccnc12)c1ccccc1`, the figures for the NF-kB reporter in test [1] (setting [4]), in test [1] (agonist: LPS 0.1 ug/mL) and in test [1] (agonist: MPLA […]) were 0.961 ± 0.13, 0.597 ± 0.097 and 0.659 ± 0.053, respectively. In addition, the IRF reporter in test [2] (agonist: 3'3'-cGAMP 10 ug/mL) was determined as 1.04 ± 0.081; in test [2] (agonist: LPS 0.1 ug/mL), 5.63 ± 1; in test [2] (agonist: MPLA […]), 1.32 ± 0.29. Besides, the viability score in test [3] is 0.745 (active).

Regarding `CCOc1ccc(C=Nc2cccc3ncccc23)cc1`, the figures for the NF-kB reporter in test [1] (setting [4]), in test [1] (agonist: LPS 0.1 ug/mL) and in test [1] (agonist: MPLA […]) were 0.971 ± 0.084, 1.02 ± 0.067 and 0.958 ± 0.077, respectively. The IRF reporter in test [2] (agonist: 3'3'-cGAMP 10 ug/mL) worked out at 0.424 ± 0.019; in test [2] (agonist: LPS 0.1 ug/mL) it was 1.15 ± 0.11; in test [2] (agonist: MPLA […]) it was 0.979 ± 0.095. Further, in test [3], the viability score is 1 (active).

Consider `COc1ccc(C=NNC(=O)CSc2nnc(-c3ccccc3)n2-c2ccccc2)cc1OC`, for which the NF-kB reporter in test [1] (setting [4]) was 1.14 ± 0.091; in test [1] (agonist: LPS 0.1 ug/mL) it was 1.14 ± 0.074; in test [1] (agonist: MPLA […]), 1.09 ± 0.045. For the same molecule, the figures for the IRF reporter in test [2] (agonist: 3'3'-cGAMP 10 ug/mL), in test [2] (agonist: LPS 0.1 ug/mL) and in test [2] (agonist: MPLA […]) were 0.845 ± 0.059, 0.958 ± 0.056 and 1 ± 0.076, respectively. Moreover, in test [3], the viability score is 0.996 (active).

For the molecule `CC(C)c1ccccc1NS(=O)(=O)c1ccccc1`, the NF-kB reporter turned out to be 0.866 ± 0.072 in test [1] (setting [4]), 0.766 ± 0.039 in test [1] (agonist: LPS 0.1 ug/mL) and 1.05 ± 0.11 in test [1] (agonist: MPLA […]). In addition, the IRF reporter in test [2] (agonist: 3'3'-cGAMP 10 ug/mL) stood at 1.08 ± 0.066; in test [2] (agonist: LPS 0.1 ug/mL), 1.4 ± 0.089; in test [2] (agonist: MPLA […]), 1.53 ± 0.16. Besides, the viability score in test [3] is 0.857 (active).

Take `CCCOc1ccc(C=C2SC(N3CCN(c4ccccc4C)CC3)=NC2=O)cc1`: the NF-kB reporter in test [1] (setting [4]) came out at 1.06 ± 0.079; in test [1] (agonist: LPS 0.1 ug/mL) it was 0.989 ± 0.078; in test [1] (agonist: MPLA […]), 0.975 ± 0.061. The IRF reporter amounted to 0.954 ± 0.049 in test [2] (agonist: 3'3'-cGAMP 10 ug/mL), 0.988 ± 0.051 in test [2] (agonist: LPS 0.1 ug/mL) and 0.968 ± 0.14 in test [2] (agonist: MPLA […]). For the same molecule, the viability score in test [3] was 1 (active).

For `Cc1ccc(C(=O)NC(Oc2ccc3ccccc3c2)C(Br)(Br)Br)cc1` (stereo not drawn), the NF-kB reporter in test [1] (setting [4]) was 0.799 ± 0.045; in test [1] (agonist: LPS 0.1 ug/mL), 1.02 ± 0.092; in test [1] (agonist: MPLA […]) it was 0.86 ± 0.053. Further, the IRF reporter is 0.598 ± 0.047 in test [2] (agonist: 3'3'-cGAMP 10 ug/mL), 1.51 ± 0.12 in test [2] (agonist: LPS 0.1 ug/mL) and 1.27 ± 0.14 in test [2] (agonist: MPLA […]). Also, the viability score in test [3] is 0.998 (active).

Turning to `CC(=O)Oc1ccc(C(=O)Nc2ccccc2Br)cc1`, the NF-kB reporter in test [1] (setting [4]) amounted to 0.856 ± 0.068; in test [1] (agonist: LPS 0.1 ug/mL), 1.01 ± 0.092; in test [1] (agonist: MPLA […]), 0.877 ± 0.066. Also, the results for the IRF reporter in test [2] (agonist: 3'3'-cGAMP 10 ug/mL), in test [2] (agonist: LPS 0.1 ug/mL) and in test [2] (agonist: MPLA […]) were 0.953 ± 0.049, 1.08 ± 0.2 and 0.904 ± 0.26, respectively. Moreover, the viability score in test [3] was 0.992 (active).

Regarding `CC(C)c1ccc(OCC(=O)NCc2nnc3n2CCC(C(F)(F)F)C3)cc1` (stereo not drawn), the figures for the NF-kB reporter in test [1] (setting [4]), in test [1] (agonist: LPS 0.1 ug/mL) and in test [1] (agonist: MPLA […]) were 1.24 ± 0.094, 1.05 ± 0.08 and 0.988 ± 0.06, respectively. For the same molecule, the IRF reporter in test [2] (agonist: 3'3'-cGAMP 10 ug/mL) was found to be 0.99 ± 0.074; in test [2] (agonist: LPS 0.1 ug/mL), 1.1 ± 0.075; in test [2] (agonist: MPLA […]) it was 1.05 ± 0.13. In test [3], the viability score is 0.996 (active).

With `COc1c2c(nc3ccccc13)OC(C(C)(O)COC(C)=O)C2` (stereo not drawn), the results for the NF-kB reporter in test [1] (setting [4]), in test [1] (agonist: LPS 0.1 ug/mL) and in test [1] (agonist: MPLA […]) were 0.944 ± 0.071, 1.02 ± 0.11 and 0.953 ± 0.11, respectively. For the same molecule, the IRF reporter in test [2] (agonist: 3'3'-cGAMP 10 ug/mL) came to 1.04 ± 0.045; in test [2] (agonist: LPS 0.1 ug/mL) it was 1.42 ± 0.15; in test [2] (agonist: MPLA […]) it was 1.3 ± 0.22. Also, in test [3], the viability score is 1 (active).

With `O=C1NC(=O)[C@@H](c2cn3c4c(cccc24)CCC3)[C@@H]1c1c[nH]c2ccccc12`, the NF-kB reporter was 1.1 ± 0.051 in test [1] (setting [4]), 1.02 ± 0.17 in test [1] (agonist: LPS 0.1 ug/mL) and 1.12 ± 0.13 in test [1] (agonist: MPLA […]). The IRF reporter in test [2] (agonist: 3'3'-cGAMP 10 ug/mL) turned out to be 0.971 ± 0.058; in test [2] (agonist: LPS 0.1 ug/mL), 0.921 ± 0.18; in test [2] (agonist: MPLA […]) it was 0.948 ± 0.27. For the same molecule, the viability score in test [3] is 1.01 (active).

On to `COc1cc2c(cc1OC)CN(CCc1ccc(NC(=O)c3cccc4c(=O)c5cccc(OC)c5[nH]c34)cc1)CC2`, for which the values for the NF-kB reporter in test [1] (setting [4]), in test [1] (agonist: LPS 0.1 ug/mL) and in test [1] (agonist: MPLA […]) were 0.0904 ± 0.022, 1.43 ± 0.075 and 1.2 ± 0.088, respectively. The IRF reporter in test [2] (agonist: 3'3'-cGAMP 10 ug/mL) was found to be 0.132 ± 0.0091; in test [2] (agonist: LPS 0.1 ug/mL), 1.42 ± 0.26; in test [2] (agonist: MPLA […]) it was 1.6 ± 0.15. Besides, the viability score in test [3] is 0.971 (active).

Consider `CCCC1=NN2C(=N)C(=Cc3cccc(OCc4ccccc4F)c3)C(=O)N=C2S1`, for which the NF-kB reporter is 0.983 ± 0.12 in test [1] (setting [4]), 0.999 ± 0.1 in test [1] (agonist: LPS 0.1 ug/mL) and 0.972 ± 0.061 in test [1] (agonist: MPLA […]). Besides, the IRF reporter in test [2] (agonist: 3'3'-cGAMP 10 ug/mL) worked out at 0.964 ± 0.064; in test [2] (agonist: LPS 0.1 ug/mL) it was 1.6 ± 0.16; in test [2] (agonist: MPLA […]), 1.17 ± 0.097. Also, in test [3], the viability score was 1.01 (active).

Turning to `CCOC(=O)C1C(=O)C=C(C)C(C(=O)OCC)C1c1ccc(Br)cc1` (stereo not drawn), the NF-kB reporter in test [1] (setting [4]) turned out to be 1.05 ± 0.083; in test [1] (agonist: LPS 0.1 ug/mL), 1.01 ± 0.093; in test [1] (agonist: MPLA […]), 1.06 ± 0.07. Moreover, the IRF reporter in test [2] (agonist: 3'3'-cGAMP 10 ug/mL) is 1.17 ± 0.047; in test [2] (agonist: LPS 0.1 ug/mL) it was 1.3 ± 0.17; in test [2] (agonist: MPLA […]) it was 1.25 ± 0.19. Moreover, in test [3], the viability score is 1 (active).

The values above are taken from the supplement of paper PMC10646978.
